High-throughput results (PubChem BioAssay)
Pf growth 96h: P. falciparum growth inhibition at 96 hour, primary screen for plastid delayed-death inhibitors; 320,000 compounds, 6.9% hits; P. falciparum luciferase reporter growth, 96 h; AID 504834; Potency, µM (series often up to 28.7 µM), inactives show at the top dose activity change, negative = inhibition, usual class: inhibitors
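Parasite growth measured via integrated firefly luciferase reporter in P. falciparum. Infected erythrocytes at 2% hematocrit, 0.05% parasitemia final were treated 96 hours at 37 C under 5% CO2, and luminescence was read.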
VACV mCherry inh: vaccinia inhibition (mCherry reporter). Potency, µM (highest dose often 36.5 µM), without a hit: top-dose activity change, negative = inhibition, usual class: inhibitors. 310,000 compounds, 0.63% hits. Vaccinia virus mCherry reporter infection, fluorescence. AID 720579; calls by dose curve; tested in A549 cells; also: nearly all actives have a fitted effect of over 35% in size
AMA1 RON2 block: disrupts binding of P. falciparum AMA1 to RON2. AlphaScreen AMA1-biotinylated RON2 peptide binding. Potency, µM (doses to about 58.2 µM), for the others: at the top dose activity change, negative = inhibition, most hits filed as inhibitors. 360,000 compounds, 0.2% hits;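 also: 0% = vehicle wells and -100% = peptide control; nearly all actives have a fitted effect of over 45% in size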
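AMA1 (3D7) with his tag at 25 nM final met compounds first, then biotinylated RON2 peptide at 25 nM; detection used donor plus acceptor beads, 10 µg/mL apiece, read by AlphaScreen after 30 min at room temperature.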
VACV Venus inh: vaccinia inhibition (Venus reporter). 330,000 compounds, 0.46% hits. Vaccinia virus Venus reporter expression, fluorescence. AID 720580. Potency, µM (doses to about 36.5 µM), inactives show at the top dose activity change, negative = inhibition, actives largely listed as inhibitors; calls by dose curve; tested in A549 cells; also: nearly all actives have a fitted effect of over 30% in size
Pf growth 48h: P. falciparum growth inhibition at 48 hours (one generation) | Potency, µM (doses to about 28.7 µM), for inactives: top-dose activity change, negative = inhibition, actives largely listed as inhibitors | P. falciparum luciferase growth in erythrocytes, 48 h | 310,000 compounds, 5.9% hits
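Growth was read as firefly luciferase luminescence after a 48 h, 37 C, 5% CO2 exposure of compounds to reporter-bearing P. falciparum cultures (0.1% parasitemia, 2% hematocrit final) in Albumax-supplemented RPMI 1640.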
Starred values were filed as active, the others as inactive; i = inactive; u = inconclusive; x = not tested or not shown; [ ] = remark or other dose. In the library only some 8.7% were active in any assay of this set; here they are far more common. Unless noted, calls follow the shape of the dose curve; as a rule, active = well fitted curve in the direction sought with a large enough effect; inconclusive = small, poorly fitted or top-dose-only effect, or another doubt; inactive = no such curve, though single readings can be large; an effect the other way counts as inactive or inconclusive. Unless noted, % is scaled to controls: 0 for no effect and ±100 for the full control effect; potency is read from the fitted curve at half-maximal effect.

SMILES | Pf growth 96h | VACV mCherry inh | AMA1 RON2 block | VACV Venus inh | Pf growth 48h
OCCN1CCN(CC(O)COCC2COc3ccccc3O2)CC1 (stereo unspecified) | 3.7% | i | 0.0% | -22.4% | 11.2%
Cc1ccc(N2C(=O)CSC23C(=O)N(CC(=O)NC2CCCCC2)c2ccccc23)cc1C (stereo unspecified) | x | 3.6% | x | 1.8% | x
COC(=O)c1cc(OC)c(OC)cc1NCC(=O)Nc1ccc(C)cc1 | 9.4% | -10.6% | 4.3% | -8.4% | -9.9%
CCOc1ccc(CCNC(=O)Cn2nc(CC)n3c(cc4ccccc43)c2=O)cc1 | x | 3.1% | x | -6.8% | x
C/C(=N\NC(=O)CN(c1ccccc1)S(C)(=O)=O)c1ccccc1O | u | u | 55.5% | -4.0% | 11.7µM*
COC(=O)C1CN(C(=O)COc2ccc(Cl)cc2C)c2ccccc2O1 (stereo unspecified) | u | -16.0% | 0.2% | -9.2% | 14.7µM*
CCCCCn1c(N)c(C(=O)NCCN2CCOCC2)c2nc3ccccc3nc21 | u | x | 27.9% | u | u
CCN(CC)CCN1c2ccccc2Sc2ccc3ccccc3c21 | u | -21.4% | -2.2% | -16.2% | 8.28µM*
CCOC(=O)C1CCCN(C(=O)c2ccc(NC(=O)CC3SC(N4CCCC4)=NC3=O)cc2)C1 (stereo unspecified) | u | -19.3% | -0.6% | -3.9% | 10.4µM*
O=c1[nH]c(=O)n(Cc2ccco2)c2c1C(C(F)(F)F)(C(F)(F)F)N=C(CCC1CCCCC1)N2 | u | x | -1.7% | x | u
COc1ccc(C)cc1NCC(=O)Nc1ccc(C(C)(C)C)cc1 | 9.28µM* | -24.6% | u | -16.8% | u
CC(=O)N1CCN(c2ccc(NC(=O)c3ccc(C(C)(C)C)cc3)cc2)CC1 | 0.9% | -20.0% | -5.6% | u | 10.4µM*
Cc1cccc(C)c1NS(=O)(=O)c1ccc(NS(=O)(=O)c2ccc3c(c2)OCCO3)cc1 | x | -6.3% | x | -13.8% | x
CCC(C)N(C(=O)CSc1nc(C)nc2ccccc12)C1CCS(=O)(=O)C1 (stereo unspecified) | 14.7µM* | -23.0% | 5.6% | -6.0% | u
O=C(NCCc1ccccc1)[C@@H]1CC=C[C@@H]2CCN(C3CC3)C(=O)[C@@H]21 | x | -13.5% | x | -27.2% | x
COc1ccc(N2CC(C)Cn3c2nc2c3c(=O)n(Cc3ccc(C)cc3)c(=O)n2C)c(OC)c1 (stereo unspecified) | u | -7.8% | 0.9% | 13.2% | 4.65µM*
Cc1cccc(-c2nc(SCC(=O)NCC3CCCO3)c3c(=O)n(C)c(=O)n(C)c3n2)c1 (stereo unspecified) | x | -7.9% | x | -0.9% | x
CCN(C(=O)CSc1nc2ccccc2c(=O)n1Cc1ccc(C)cc1)C1CCS(=O)(=O)C1 (stereo unspecified) | u | -5.6% | 4.4% | -5.5% | -2.3%
O=C(Nc1cnn(Cc2ccc(Cl)cc2)c1)c1ccc([N+](=O)[O-])cc1 | u | u | -2.7% | u | u
CCOc1ccc(-c2cc(C(=O)NN3CCN(C)CC3)c3cc(Cl)ccc3n2)cc1 | 4.15µM* | x | x | x | 2.33µM*
COC(=O)CCC[N+](C)(C)C | 10.7µM* | x | x | x | u
Cc1cc(C)cc(OCCSc2nc3ccc(NC(=O)c4ccc5c(c4)OCO5)cc3s2)c1 | x | -7.1% | x | -10.6% | x
Cc1ccccc1Cn1ccn(-c2ccc(F)c(F)c2)c(=O)c1=O | x | -7.8% | x | -6.7% | x
Cc1cc(C)cc(NC2=NC3(CCCCC3)N=C(N)N2)c1 | 1.04µM* | x | 2.7% | u | x
O=C(COc1ccc(F)cc1)Nc1nc(-c2ccccn2)cs1 | u | -28.5% | 25.7% | -12.3% | u
SMILES | Pf growth 96h | VACV mCherry inh | AMA1 RON2 block | VACV Venus inh | Pf growth 48h
CCN1C(=NCCCOC(C)C)N[C@@H](CCc2ccccc2)[C@H](C(=O)NCCCOC(C)C)[C@H]1C | 4.65µM* | -18.7% | -3.6% | -21.8% | 4.65µM*
Nc1c(C(=O)Nc2ccc(S(=O)(=O)N3CCCC3)cc2)sc2nc3cc4c(cc3cc12)CCC4 | -9.4% | -11.0% | 0.1% | 9.2% | 1.85µM*
CCCCc1nn2c(=O)cc(COC(=O)c3ccc4c(c3)OCO4)nc2s1 | x | 0.8% | x | -3.5% | x
COc1ccc(-n2c(CC3C(=O)N(C)c4ccc(C)cc43)nc3ccccc3c2=O)cc1 (stereo unspecified) | x | -7.6% | x | -7.5% | x
CC(C)(C)OC(=O)NCCCC[C@H](NC(=O)c1nc[nH]c1C(=O)NCc1ccc(CNC(=O)OC(C)(C)C)cc1)C(=O)OC(C)(C)C | 11.7µM* | -1.5% | 137.5% | u | u
COc1ccc(/C=N/NC(=O)c2ccoc2C)cc1COc1c(C)cccc1C | 10.4µM* | 12.6µM* | 1.8% | u | u
O=C(Nc1cccc(O)c1)N1CCOCC1 | 11.7µM* | x | 7.0% | 0.7% | 39.7%
CC(C)(C)NC(=O)C(c1ccncc1)N(Cc1cccs1)C(=O)Cn1nnc(-c2ccc(F)cc2)n1 (stereo unspecified) | u | i | -4.6% | -18.1% | u
Clc1cccc(N/N=C/c2ccncc2)c1 | -20.4% | -7.8% | -17.7% | -23.6% | 2.62µM*
C=CCOC(=O)C1=C[C@H](c2ccc(C(F)(F)F)cc2)[C@@H](CCCO)[C@H](OCC)O1 | 9.28µM* | -8.5% | 5.4% | -7.1% | u
CCc1ccc(NC(=O)C2CCN(S(=O)(=O)c3c(C)noc3/C=C\c3ccc(OC)cc3)CC2)cc1 | x | -9.7% | x | -15.9% | x
COC(c1ccc2c(c1)CN(C(=O)Cn1nc(C)c3ccccc3c1=O)CCO2)C1CCCCC1 (stereo unspecified) | x | -17.6% | x | -7.7% | x
COc1ccc(-c2sc3ccc(N4CCOCC4)cc3c2-c2ccc(OC)c(F)c2)cc1 | 6.57µM* | u | -2.6% | -16.9% | 14.7µM*
CC(C)c1c(C(=O)N2CCN(CCO)CC2)cnn1-c1nccc(-c2cccs2)n1 | x | -14.2% | x | -6.6% | x
COCCn1c(-c2ccc(OC(F)(F)C(F)C(F)(F)F)cc2)nc2c1c(=O)[nH]c(=O)n2CC(C)C (stereo unspecified) | 6.57µM* | x | 5.0% | -27.6% | x
CCc1ccc(OCc2nc(-c3ccccn3)no2)c(Br)c1 | 4.1% | -2.9% | 1.5% | -11.7% | 88.8%
COC(=O)c1cc2occc2n1Cc1ccc(F)cc1Cl | x | -11.9% | x | -7.8% | x
COc1cccc(/C=N/Nc2cc(Cl)nc(C)n2)c1O | 14.2% | x | 111.9% | x | u
COc1ccc(-c2cc(C(=O)N3CCCC3)c3ccccc3n2)cc1 | 3.7µM* | x | -3.0% | x | 72.0%
COc1ccc(-c2nnc(SCC(=O)N3CCOCC3)o2)cc1OC | 11.7µM* | u | 0.6% | -17.1% | 11.3%
Cc1cccn2c(CNCCCn3ncc4ccccc43)c(C(=O)N3CCCCC3)nc12 | 14.7µM* | x | -2.6% | x | u
CC(CNC(=O)c1cc(-c2ccccc2)n[nH]1)c1ccccc1 (stereo unspecified) | x | -8.6% | x | -10.4% | x
COc1cc2c(cc1OC)[C@@H]1O[C@](CCCCN3C(=O)c4ccccc4C3=O)(C2)Oc2cc(C)n(-c3ccccc3)c(=O)c21 | u | x | x | x | 1.07µM*
COC(=O)c1cn(-c2ccccc2)nc1-c1ccccc1 | -3.9% | x | 18.1% | -11.0% | x
CNCCCOc1ccc2c(c1)CCC2 | 10.6%[5.75 µM] | -14.8% | -16.6% | -11.5% | u
Cc1cc(S(=O)(=O)N2CCCOC2CNC(=O)C(=O)NCCc2ccco2)ccc1F (stereo unspecified) | 8.28µM* | -18.6% | 10.2% | -19.1% | -11.6%
Cc1ccc(Cl)cc1NC1=C/C(=N\S(=O)(=O)c2cccs2)c2ccccc2C1=O | 0.147µM* | 25.1µM* | 4.47µM* | u | x
CCc1ccc(CN2CCN(S(=O)(=O)Cc3ccccc3)CC2)cc1 | 3.29µM* | x | -23.0% | x | 0.8%
COc1ccc(-n2nnnc2SCC(=O)c2cccc(OC)c2)cc1 | u | -18.9% | -0.8% | -5.3% | 8.9%
